# Test results: the supplement of paper PMC9446081
# Out of some 39,000 compounds screened, about 220 (0.56%) showed activity. The entries come from a sample that favours actives as a whole.
# Tested on: Escherichia coli K-12 BW25113
# Assay: relative growth (OD600 normalised to plate interquartile mean) (fraction); higher = less growth inhibition, active = 0.2 or less
# Conditions: 50 µM; LB; incubation time: overnight (16-24 h)
# 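Further: Wild-type cells incubated without shaking, value is the mean of two biological replicates.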
row,Compound,relative growth
1,c1cnc2[nH]cc(CN3CCNCC3)c2c1,0.977 (inactive)
2,CC(C)(O)/C=C/C(=O)[C@](C)(O)[C@H]1[C@H](O)C[C@@]2(C)[C@H]3CC=C4[C@@H](CC(=O)C(=O)C4(C)C)[C@]3(C)C(=O)C[C@]12C,0.979 (inactive)
3,O=c1[nH]c2ccccc2n1C1CCN(Cc2ccc(-c3nc4cc5[nH]cnc5cc4nc3-c3ccccc3)cc2)CC1,1.09 (inactive)
4,COc1c(C[C@@H](C)O)c2c3c(C[C@@H](C)O)c(OC)c(=O)c4c(O)cc5c(c6c(cc(O)c(c1=O)c62)OCO5)c43,1.08 (inactive)
5,C[C@]12C(=O)OC(=O)[C@]1(C)[C@H]1CC[C@H]2O1,0.97 (inactive)
6,C=CCN1C(=O)NC(=O)/C(=C/c2ccco2)C1=O,0.971 (inactive)
7,Cc1nc(-c2ccc(-c3ccc(C(=O)N4CCc5cc6c(cc54)C4(CCN(C)CC4)CO6)cc3)c(C)c2)no1,0.932 (inactive)
8,COC(=O)[C@]1(Cc2ccccc2N=[N+]=[N-])N=C(c2ccc(OCCCO)cc2)O[C@@H]1c1ccccc1N=[N+]=[N-],1.03 (inactive)
9,O=C(Cc1ccccc1)c1ccccc1,0.986 (inactive)
10,CCCCCCCCCC(=O)O[C@@H]1[C@@H](C)[C@]2(O)[C@@H](C=C(CO)C[C@]3(O)C(=O)C(C)=C[C@@H]23)[C@@H]2C(C)(C)[C@@]12OC(=O)CCCCCCCCC,1.03 (inactive)
11,Oc1ccc(Cl)cc1Cc1cc(Cl)ccc1O,0.398 (inactive)
12,C=C(C)[C@H]1CN[C@H](C(=O)O)[C@H]1CC(=O)O,0.978 (inactive)
13,CN(C)C(=O)[C@]1(Cc2ccccc2CN=[N+]=[N-])N=C(c2ccc(OCCCO)cc2)O[C@@H]1c1ccccc1N=[N+]=[N-],1.02 (inactive)
14,CC(=O)N1CCCC[C@]12CCNC2,0.984 (inactive)
15,CCCCCCCCCCCCCCCC[n+]1ccccc1.[Cl-],0.0713 (active)
16,CC(=O)[O][Hg][c]1ccccc1,0.0564 (active)
17,C[C@@H]1O[C@@H](O[C@@H]2C[C@@H](O)[C@]3(CO)[C@H]4[C@H](O)C[C@]5(C)[C@@H](C6=CC(=O)OC6)CC[C@]5(O)[C@@H]4CC[C@]3(O)C2)[C@H](O)[C@H](O)[C@H]1O,0.995 (inactive)
18,CN(C)[C@@H]1C(=O)[C@H](C(N)=O)C(=O)[C@@]2(O)C(=O)[C@@H]3C(=O)c4c(O)cccc4[C@@](C)(O)[C@H]3C[C@@H]12,0.182 (active)
19,CC(=O)Oc1ccc(Cl)c2cccnc12,0.0572 (active)
20,CN1C(=O)[C@@]23C[C@]4([C@@]56C[C@]78SS[C@](CO)(C(=O)N7[C@@H]5Nc5ccccc56)N(C)C8=O)c5ccccc5N[C@H]4N2C(=O)[C@@]1(CO)SS3,0.917 (inactive)
21,CC1=C[C@H]2O[C@@H]3[C@H](O)[C@@H](O[C@H]4O[C@H](CO)[C@@H](O)[C@H](O)[C@H]4O)[C@](C)([C@@]2(CO)CC1)[C@]31CO1,0.947 (inactive)
22,CC12CCC(O)CC1CCC1C2CC(O)C2(C)C(C3=CC(=O)OC3)CCC12O (stereo unspecified),0.988 (inactive)
23,CCOP(=S)(OCC)Oc1nc(Cl)c(Cl)cc1Cl,1.06 (inactive)
24,C[CH2][Hg][S]c1ccccc1C(=O)[O-].[Na+],0.0484 (active)

row,Compound,relative growth
1,C[C@@]12C(=O)OC(=O)[C@]1(C)[C@H]1CC[C@@H]2O1,0.933 (inactive)
2,CCOC(=O)c1c(CN2CCN(c3ccccc3)CC2)n(Cc2ccccc2)c2cc(Br)c(O)cc12,1.03 (inactive)
3,Cc1c(N)nc([C@H](CC(N)=O)NC[C@@H](N)C(N)=O)nc1C(=O)N[C@H](C(=O)N[C@@H](C)[C@H](O)[C@@H](C)C(=O)N[C@@H](C(=O)NCCc1nc(-c2nc(C(=O)NCCC[S+](C)C)cs2)cs1)[C@@H](C)O)[C@@H](O[C@H]1O[C@H](CO)[C@H](O)[C@@H](O)[C@H]1O[C@H]1O[C@H](CO)[C@@H](O)[C@H](OC(N)=O)[C@@H]1O)c1c[nH]cn1,0.0355 (active)
4,CN1[C@@H]2CC[C@H]1C[C@H](O)C2,1 (inactive)
5,O=S(=O)(O)O.Oc1cccc2cccnc12,0.0986 (active)
6,CC1OC(OC2CCC3(C=O)C4CCC5(C)C(C6=CC(=O)OC6)CCC5(O)C4CCC3(O)C2)C(O)C(O)C1O (stereo unspecified),1.15 (inactive)
7,COc1cccc2c1C(=O)c1c(O)c3c(c(O)c1C2=O)C[C@@](O)(C(=O)CO)C[C@@H]3O[C@H]1C[C@H](N2CCO[C@H](OC)C2)[C@H](O)[C@H](C)O1,0.933 (inactive)
8,CO[C@@H]1C=C[C@@H]2[C@H]1N2CCO (stereo partly specified),0.968 (inactive)
9,CC(C)=CCCC1(C)C=Cc2c(O)c3c(c(CC=C(C)C)c2O1)OC12C(=CC4CC1C(C)(C)OC2(CC=C(C)C(=O)O)C4=O)C3=O (stereo unspecified),1.01 (inactive)
10,CCOCC(=O)N1CC[C@H]2CNC[C@H]21,0.983 (inactive)
11,COc1cccc(C2(N)CCCC2)c1,1.02 (inactive)
12,CNC1C(O)C(OC2C(N)CC(N)C(OC3OC(C(C)O)C(O)C(O)C3N)C2O)OCC1(C)O (stereo unspecified),0.0438 (active)
13,[O-][n+]1ccccc1[S][Zn][S]c1cccc[n+]1[O-],0.0506 (active)
14,CN[C@@H]1[C@@H](O)[C@@H](O[C@@H]2[C@@H](O)[C@H](O[C@H]3O[C@H](CN)CC[C@H]3N)[C@@H](N)C[C@H]2N)OC[C@]1(C)O.CN[C@@H]1[C@@H](O)[C@@H](O[C@@H]2[C@@H](O)[C@H](O[C@H]3O[C@H]([C@@H](C)N)CC[C@H]3N)[C@@H](N)C[C@H]2N)OC[C@]1(C)O.CN[C@@H]1[C@@H](O)[C@@H](O[C@@H]2[C@@H](O)[C@H](O[C@H]3O[C@H]([C@@H](C)NC)CC[C@H]3N)[C@@H](N)C[C@H]2N)OC[C@]1(C)O,0.624 (inactive)
15,CC1=C(O)C(=O)C=C2C1=CC=C1C2(C)CCC2(C)C3CC(C)(C(=O)O)CCC3(C)CCC12C (stereo unspecified),1.02 (inactive)
16,"CC12CCC3C(CCC4CC(=O)CCC43C)C1CCC2=O (stereo not drawn) [""5alpha-ANDROSTAN-3,17-DIONE""]",0.862 (inactive)
17,NC(=O)c1cn([C@H]2O[C@@H](CO)[C@H](O)[C@@H]2O)c2ncnc(N)c12,0.892 (inactive)
18,OCC(Br)(Br)Br,1.02 (inactive)
19,CC(=O)OCC1=C(C(=O)O)N2C(=O)[C@@H](NC(=O)CCC[C@@H](N)C(=O)O)[C@@H]2SC1,1.02 (inactive)
20,O=C([O-])Cc1ccccc1.[Na+],0.934 (inactive)
21,CC(=O)OC[C@]12CCC(C)=C[C@H]1O[C@@H]1[C@H](O)[C@@H](OC(C)=O)[C@@]2(C)[C@]12CO2,0.969 (inactive)
22,CCNC(=O)[C@H]1O[C@@H](n2cnc3c(N)ncnc32)[C@H](O)[C@@H]1O,0.996 (inactive)
23,Cc1c(N)nc([C@H](CC(N)=O)NC[C@@H](N)C(N)=O)nc1C(=O)N[C@H](C(=O)N[C@@H](C)[C@H](O)[C@@H](C)C(=O)N[C@@H](C(=O)NCCc1nc(-c2nc(C(=O)NCCC[S+](C)C)cs2)cs1)[C@@H](C)O)[C@@H](O[C@H]1O[C@H](CO)[C@H](O)[C@@H](O)[C@H]1O[C@H]1O[C@H](CO)[C@@H](O)[C@H](OC(N)=O)[C@@H]1O)c1cnc[nH]1,0.0324 (active)
24,CCn1cnc2c(Nc3cccc(Cl)c3)nc(N[C@@H]3CCCC[C@@H]3N)nc21,0.943 (inactive)

row,Compound,relative growth
1,CCC(=O)CCCCC[C@@H]1NC(=O)[C@H]2CCCCN2C(=O)[C@H]([C@@H](C)CC)NC(=O)[C@H](Cc2cn(OC)c3ccccc23)NC1=O,0.957 (inactive)
2,CN1CC(=O)N(c2cccnc2)C[C@]12CCNC2,0.998 (inactive)
3,COP(=O)(OC)C(O)C(Cl)(Cl)Cl (stereo unspecified),0.874 (inactive)
4,C[C@@H]1O[C@@H](O[C@H]2CC[C@]3(C=O)[C@H]4CC[C@]5(C)[C@@H](C6=CC(=O)OC6)CC[C@]5(O)[C@@H]4CC[C@]3(O)C2)[C@H](O)[C@H](O)[C@H]1O,1 (inactive)
5,O=C1N[C@@H]2C(=C[C@H](O)[C@@H](O)[C@H]2O)c2cc3c(c(O)c21)OCO3,0.913 (inactive)
6,Cc1cc(O)c2c(=O)c3c(O)cc(O)c4c5c(O)cc(O)c6c(=O)c7c(O)cc(C)c8c1c2c(c34)c(c78)c65,1.61 (inactive)
7,COP(=S)(OC)Oc1ccc(Sc2ccc(OP(=S)(OC)OC)cc2)cc1,0.986 (inactive)
8,C=C(C)[C@@H]1CCC(C)=C[C@H]1c1c(O)cc(CCCCC)cc1O,1.01 (inactive)
9,CCCCCCCCCCCCCCCC[N+](C)(C)C.[Br-],0.0522 (active)
10,C[C@@H](N)Cc1ccc(O)cc1,0.992 (inactive)
11,Cc1ccc(OC(=O)N(C)C[C@H]2OCc3ccccc3-c3c(n(C)c4ccccc34)C(=O)N([C@H](C)CO)C[C@@H]2C)cc1,1 (inactive)
12,O=[N+]([O-])C(Br)(CO)CO,0.0475 (active)
13,CC=C1CC(C)C(O)(CO)C(=O)OCC2=CCN3CCC(OC1=O)C23 (stereo unspecified),1.04 (inactive)
14,CC1OC(OC2C=C3CCC4C(CCC5(C)C(c6ccc(=O)oc6)CCC45O)C3(C)CC2)C(O)C(O)C1O (stereo unspecified),0.977 (inactive)
15,O=C1CCCC2C3CCCN4CCCC(CN12)C34 (stereo unspecified),1.05 (inactive)
16,CN(C)[C@@H]1C(=O)[C@@H](C(N)=O)C(=O)[C@@]2(O)C(=O)[C@H]3C(=O)c4c(O)ccc(Cl)c4[C@@](C)(O)[C@H]3C[C@@H]12,0.037 (active)
17,Cc1nn[nH]n1,0.979 (inactive)
18,CN1[C@@H]2CC[C@@H]1C[C@H](O)C2 (stereo partly specified),1.01 (inactive)
19,CN1CCOC[C@]2(CCCNC2)C1,0.994 (inactive)
20,COP(=S)(OC)Oc1cc(Cl)c(Cl)cc1Cl,0.0496 (active)
21,Oc1cc(Cl)ccc1Oc1ccc(Cl)cc1Cl,0.0446 (active)
22,CCC(=O)CCCCC[C@@H]1NC(=O)[C@H]2CCCCN2C(=O)[C@H]([C@H](C)CC)NC(=O)[C@H](Cc2cn(OC)c3ccccc23)NC1=O,1 (inactive)
23,O=C1C=C2C(=CCO[C@@H]2O)O1,1 (inactive)
